Bioassay records as filed in PubChem.
Shown is part of a subset that was picked to be rich in hits.
Dicer inh: inhibitors of Dicer pre-microRNA processing, primary screen, biochemical, cat-ELCCA, chemiluminescence. Endoribonuclease Dicer (Homo sapiens), Q9UPY3. cat-ELCCA pre-miR-21 Dicer processing; stronger effect = higher value. z-score at 25 µM. actives 6% (n = 47,000). AID 1347074, 2019; in the data active = z-score above about 3, passing the limit was not always enough;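 also: plate controls were vehicle for no effect and no enzyme for full effect; higher signal means more uncleaved substrate so more Dicer inhibition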
* marks the source's active call; other numbers are inactive results.

Cc1cc(C)c(S(=O)(=O)Nc2cccc3cccnc23)c(C)c1 was read as Dicer inh 4.5*.
For Cn1nc(-c2ccc(Cl)cc2)cc1NS(=O)(=O)c1ccc(F)cc1 the results were Dicer inh 0.12.
`Cc1cccc(-c2nc3cc(Cl)ccc3c(=O)o2)c1` gave Dicer inh -1.7.
Screening CN(C)c1ccc(Nc2nc(-c3cccs3)cs2)cc1 returned Dicer inh -1.
Screening CN1CCc2cc(Cl)c(O)cc2[C@@H](c2ccccc2)C1 returned Dicer inh 0.58.
`CCN(C(=S)Nc1ccc(C)cc1)c1ccccc1` gave Dicer inh 1.6.
`CC(C)(C)c1ccc(-c2nc3ccccc3c(=O)o2)cc1` gave Dicer inh 1.4.
C(=C\c1ccco1)/C1=NN(Cc2ccccc2)CC1 was read as Dicer inh 0.78.
`Clc1ccc(-c2nc3ccccc3s2)cc1` gave Dicer inh 2.3.
Screening CCOc1cc(CNc2ncn[nH]2)cc(Cl)c1OC returned Dicer inh 2.3.
CCN(CC)CCNc1nc2c(c(=O)n(C)c(=O)n2C)n1Cc1ccc(Cl)c(Cl)c1 was read as Dicer inh -0.88.
`O=C(Nc1ccc(Cl)cc1)N1CCOCC1` gave Dicer inh 0.1.
CCOC(=O)c1ccccc1CSC(=N)N was read as Dicer inh 2.7.
COc1ccc(-c2ccc(C#N)c(SCc3ccccn3)n2)cc1 was read as Dicer inh 2.4.
Screening CC1Oc2ccc(C(=O)c3ccccc3C(=O)O)cc2N(C)C1=O (stereo not given) returned Dicer inh -0.7.
Screening Brc1ccc2c(c1)c1ccccc1n2CN1CCCCC1 returned Dicer inh 2.1.
For COc1ccc(OC)c(C2C3=C(CC(C)(C)CC3=O)NC3=C2C(=O)c2ccccc23)c1 (stereo not given) the results were Dicer inh 0.33.
Screening O=C(CN1C(=O)c2ccccc2S1(=O)=O)NCCSCc1ccc(Cl)cc1 returned Dicer inh -1.4.
Screening CS(=O)(=O)NCCc1ccc(S(N)(=O)=O)cc1 returned Dicer inh 6.9*.
Screening CC(C)OC(=O)CSc1n[nH]c(=O)[nH]c1=O returned Dicer inh 4.3.
COc1cc(C2SCCS2)cc(Br)c1OC(=O)c1cccs1 was read as Dicer inh 0.9.
Screening COC(=O)C1=C(C)NC(C)=C(C(=O)OC)C1c1ccccc1[N+](=O)[O-] returned Dicer inh 11*.
COc1ccc(N2C(=O)CC(c3ccccc3)C2=O)cc1 (stereo not given) was read as Dicer inh 4.3*.
CCN(CC)c1ccc(/C=C/c2noc(-c3ccccc3O)n2)cc1 was read as Dicer inh 0.97.
CSc1nc2ccccc2c(=O)n1CCc1ccccc1 was read as Dicer inh -0.42.
Cc1cc(NNC(=O)c2ccc(Cl)cc2)nc2c1c(C)nn2C was read as Dicer inh -1.2.
`COc1c(Cl)cc(Cl)c(OC)c1C(=O)NC(=O)Nc1c(Cl)cc([N+](=O)[O-])cc1Cl` gave Dicer inh -1.
Screening CCCn1c(=O)c(/C(N)=N/OC(=O)Nc2ccc(OC(F)(F)F)cc2)nn(-c2ccccc2)c1=O returned Dicer inh -0.85.
For CN(C)C(=O)c1ccc2ncsc2c1 the results were Dicer inh 0.5.
For O=C(Nc1ccc(OCc2ccccc2)cc1)Nc1ccccc1-c1nc2ccccc2[nH]1 the results were Dicer inh -0.35.
For Brc1cc2c(cc1Cn1c(-c3cncs3)nc3ccccc31)OCO2 the results were Dicer inh 4.3*.
For Clc1ccc(CN2CCN(C3CCCC3)CC2)cc1 the results were Dicer inh 1.1.
CCc1ccc(S(=O)(=O)Nc2ccc3oc4c(c3c2)CCCC4)cc1 was read as Dicer inh 2.1.
Screening Cc1ccc(C2Nc3ccccc3NC3=C2C(=O)CC(C)(C)C3)c(O)c1 (stereo not given) returned Dicer inh 1.3.
`COC(=O)C1=C(C)NC2=C(C(=O)c3ccccc32)C1c1ccccc1Cl` (stereo not given) gave Dicer inh -1.
Screening COc1cc2cc(OS(=O)(=O)c3ccc(C)cc3)nc(C)c2cc1OC returned Dicer inh -0.47.
O=c1cc(-c2ccccc2)nc2nc[nH]n12 was read as Dicer inh 1.1.
`CCOC(=O)c1nn(-c2ccccc2)c(=O)c2c(N)c(C#N)c(-c3ccccc3)cc12` gave Dicer inh -1.2.
For COCCN1C(=O)C(=O)/C(=C(\O)c2ccc(OC)cc2)C12C(=O)N(C)c1ccccc12 (stereo not given) the results were Dicer inh -0.25.
`CCC(=O)Oc1ccc(C2C3=C(Nc4c2c(=O)n(C)c(=O)n4C)c2ccccc2C3=O)cc1` (stereo not given) gave Dicer inh -0.12.
`O=C1c2ccccc2-c2ccc(C(=O)N3CCOCC3)cc21` gave Dicer inh 4.1*.
For COc1ccc(C(=O)Cn2c3ccccc3n3nc(-c4ccco4)nc23)cc1 the results were Dicer inh 1.4.
Screening COc1ccccc1-c1cc(C(=O)O)c2ccccc2n1 returned Dicer inh -0.51.
Screening COC(=O)c1sc2nc(-c3cccs3)cc(C(F)(F)F)c2c1N returned Dicer inh 1.8.
Screening Cc1cc(Cl)ccc1NC(c1cccnc1)c1ccc2cccnc2c1O (stereo not given) returned Dicer inh 11*.
CCOC(=O)c1ncn(Cc2ccccc2)c1N was read as Dicer inh 3.4*.
`O=C(NC(=S)N1CCN(c2ncc(C(F)(F)F)cc2Cl)CC1)c1ccccc1` gave Dicer inh 30*.
CCCc1cc(C(=O)Nc2ccc(N(CC)CC)cc2)nn1-c1ccccc1 was read as Dicer inh 4.4*.
For COc1ccc(-c2nc(-c3cccnc3)no2)cc1 the results were Dicer inh 1.8.
For COc1ccc(-c2noc(-c3ccc(OC)c(OC)c3)n2)cc1OC the results were Dicer inh -0.23.
For CCOc1ccc2nc(NC(=O)c3cccs3)sc2c1 the results were Dicer inh 4*.
`COc1ccc2c(c1)C(C)CC(C)(C)N2C(=O)CSc1ncn[nH]1` (stereo not given) gave Dicer inh 0.09.
For CC(=O)N1CCN(CCn2c(C)c3c(=O)n(-c4nc5ccccc5s4)[nH]c3cc2=O)CC1 the results were Dicer inh -0.51.
COc1ccc(Cl)cc1S(=O)(=O)NCc1ccccn1 was read as Dicer inh 0.71.
`CC(C)(C)OC(=O)N1Cc2ccccc2C[C@H]1C(=O)NCCN1CCCCC1` gave Dicer inh -1.8.
For N=C(c1ccc(Cl)cc1)c1cc2ccccc2cn1 the results were Dicer inh -0.9.
Screening CC(C)N(CCC#N)C(=S)Nc1ccc(S(=O)(=O)N2CCCCC2)cc1 returned Dicer inh -0.57.
`S=C(NCCn1ccnc1)Nc1ccc(Cl)cc1` gave Dicer inh 0.86.
C=CCN(CC=C)C(=O)c1cc(-c2ccccc2)nc2ccccc12 was read as Dicer inh -1.5.
CC(C)(C)c1ccc(NC(=O)N2CCCc3ccccc32)cc1 was read as Dicer inh -0.42.
Screening CCS(=O)(=O)N1CCN(c2nc(-c3ccccc3)ns2)CC1 returned Dicer inh -0.23.
Screening C=CCN1C(=O)C2(/C(=C(/O)c3ccc(C)cc3)C(=O)C(=O)N2CCCN(C)C)c2ccccc21 (stereo not given) returned Dicer inh 1.6.
For CC1(C)CC(=O)C2=C(C1)Nc1nc(-c3cccc(Cl)c3)nn1C2c1ccc(F)cc1 (stereo not given) the results were Dicer inh 0.74.
For Cc1[nH]n(-c2ccccc2)c(=O)c1N=Nc1c(C)n(C)n(-c2ccccc2)c1=O the results were Dicer inh -4.
